Source: PubChem BioAssay (Tox21)
Inconclusive results are not listed. Activity calls are given as the source filed them. Unless noted, calls come from the whole dose curve; as a rule, active = well fitted curve in the direction sought with a large enough effect in the repeat runs; inconclusive = weak or mixed curves; inactive = no such curve, though single readings can be large; an effect the other way counts as inactive or inconclusive.

Tests used:
[1] = qHTS assay to identify small molecule agonists of the hypoxia (HIF-1) signaling pathway - cell viability counter screen (AID 1224844; calls by dose curve; note: nearly all actives have a fitted effect of over 50% in size)
Procedure, shortened: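 Viability counter screen: HRE-bla ME-180 cells plated 5 hrs before compound addition, treated 17 hrs at 37C and 5% CO2, then CellTiter-Glo added after the FRET reporter read; luminescence after 30 min.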

[2] = qHTS assay to identify small molecule agonists of H2AX (AID 1224845; active = well fitted activation curve with a large enough effect in the signal ratio in the repeat runs, not every such curve was filed as active; the % refers to the signal ratio)
Procedure, shortened: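 Wild-type CHO-K1 cells, plated overnight, exposed 3hr at 37C to 15 concentrations (0.76% DMSO final). Lysed, then HTRF anti-pH2AX (S139) cryptate and anti-H2AX-d2 antibodies, 24 hr room temperature; 665/620 nm emission read.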

[3] = qHTS assay to identify small molecule agonists of the hypoxia (HIF-1) signaling pathway (AID 1224846; active = well fitted activation curve with a large enough effect in the signal ratio in the repeat runs, not every such curve was filed as active; the % refers to the signal ratio)
Procedure, shortened: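 Agonist mode reporter screen. ME-180 cells stably expressing bla under HRE control received test compounds in DMSO for 17 hrs (37C, 5% CO2), and beta-lactamase activity was then detected with the CCF4-AM FRET substrate.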

[4] = qHTS assay to identify small molecule agonists of H2AX - cell viability counter screen (AID 1224847; calls by dose curve; note: top concentration of the series differs between compounds; nearly all actives have a fitted effect of over 30% in size)
Procedure, shortened: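 Counter-screen for viability: CellTiter-Glo ATP luminescence read after 3 h compound treatment (15-point titration, 0.76% DMSO final) of CHO-K1 cells at 37C, with 30 min room-temperature reagent incubation.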

[5] = qHTS RealTime-Glo MT Cell Viability Assay in HepG2 cells - 24 hour (AID 1224867); note: nearly all actives have a fitted effect of over 50% in size
Procedure, shortened: (§1)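 HepG2 suspension premixed with RealTime-Glo reagents is plated at 600 cells per well and left 5 h at 37 C/5% CO2. Compounds in DMSO then go in, and bioluminescence reflecting viable cell number is recorded over 40 h.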

[6] = qHTS RealTime-Glo MT Cell Viability Assay in HEK293 cells - 32 hour (AID 1224868); note: top concentration of the series differs between compounds; nearly all actives have a fitted effect of over 50% in size
Procedure, shortened: (§2)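 Reads taken at 0, 8, 16, 24, 32 and 40 h from the same wells. HEK293 cells (600/well) carried RealTime-Glo reagents from seeding, with compound added after a 5 h settle at 37 C.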

[7] = A CellTox Green Cytotoxicity Assay to monitor cytotoxicity in HEK293 cells - 0 hour (AID 1224869); note: nearly all actives have a fitted effect of over 50% in size
Procedure, shortened: (§3)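 Dead-cell fluorescence measured kinetically: asymmetric cyanine dye, HEK293, 600 cells/well, 5 h settle, 23 nL cpd/DMSO, 37 C, reads 0–40 h every 8 h.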

[8] = qHTS RealTime-Glo MT Cell Viability Assay in HepG2 cells - 40 hour (AID 1224870); note: nearly all actives have a fitted effect of over 50% in size
Procedure, shortened: (§4)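 HepG2 cells (600/well) mixed with RealTime-Glo MT reagent, settled 5 h at 37 C/5% CO2 before compound addition. Nonlytic NanoLuc luminescence from viable-cell prosubstrate reduction read repeatedly during 40 h treatment at 37 C.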

[9] = A CellTox Green Cytotoxicity Assay to monitor cytotoxicity in HEK293 cells - 40 hour (AID 1224871); note: nearly all actives have a fitted effect of over 45% in size
Procedure, shortened: as §3

[10] = qHTS RealTime-Glo MT Cell Viability Assay in HEK293 cells - 16 hour (AID 1224872)
Procedure, shortened: as §2

[11] = qHTS RealTime-Glo MT Cell Viability Assay in HepG2 cells - 8 hour (AID 1224873); note: nearly all actives have a fitted effect of over 55% in size
Procedure, shortened: as §4

[12] = qHTS RealTime-Glo MT Cell Viability Assay in HEK293 cells - 40 hour (AID 1224874); conditions: RealTime-Glo luminescence; max response: active compounds read low; note: nearly all actives have a fitted effect of over 50% in size
Procedure, shortened: (§5)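 600 HEK293 cells per well, dispensed already mixed with RealTime-Glo MT reagents. Compound dosing came 5 h later. The same wells were read for luminescence at 0, 8, 16, 24, 32 and 40 h of exposure at 37 C.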

[13] = A CellTox Green Cytotoxicity Assay to monitor cytotoxicity in HEK293 cells - 24 hour (AID 1224875); note: nearly all actives have a fitted effect of over 45% in size
Procedure, shortened: as §3

[14] = A CellTox Green Cytotoxicity Assay to monitor cytotoxicity in HepG2 cells - 16 hour (AID 1224876); note: nearly all actives have a fitted effect of over 45% in size
Procedure, shortened: (§6)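 First, HepG2 cells (600/well) mixed with reagent were plated; second, after 5 h at 37 C they received compounds via pintool; third, fluorescence was measured at 0 h through 40 h at 8 h intervals.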

[15] = qHTS RealTime-Glo MT Cell Viability Assay in HepG2 cells - 32 hour (AID 1224877); note: nearly all actives have a fitted effect of over 55% in size
Procedure, shortened: as §1

[16] = A CellTox Green Cytotoxicity Assay to monitor cytotoxicity in HepG2 cells - 24 hour (AID 1224878); note: nearly all actives have a fitted effect of over 45% in size
Procedure, shortened: as §6

[17] = A CellTox Green Cytotoxicity Assay to monitor cytotoxicity in HepG2 cells - 40 hour (AID 1224879); note: nearly all actives have a fitted effect of over 40% in size
Procedure, shortened: as §6

[18] = qHTS RealTime-Glo MT Cell Viability Assay in HEK293 cells - 0 hour (AID 1224880)
Procedure, shortened: as §5

[19] = qHTS assay to identify small molecule agonists of the estrogen related receptor (ERR) signaling pathway from Tox21 library (AID 1224849; calls by dose curve; note: nearly all actives have a fitted effect of over 15% in size); conditions: ERR reporter cell line, ONE-Glo luciferase, 18 h; at 92.4 µM (top of the series) unless noted
Procedure, shortened: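 Quantitative HTS in agonist format: NTP ERR cell line, compounds transferred in DMSO after 6 h plating, 18 h incubation at 37 C, ONE-Glo luminescence endpoint.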
% is set by controls: 0 for no effect and ±100 for the full control effect.

O=C(Cl)c1ccc([N+](=O)[O-])cc1
inactive: Potency [1] | Potency [2] | outcome [3] | Potency [4] | Potency [5] | Potency [6] | Potency [7] | Potency [8] | Potency [9] | Potency [10] | Potency [11] | max response [12] 7.36% | Potency [13] | Potency [14] | Potency [15] | Potency [16] | Potency [17] | Potency [18]

O=C(Cl)c1c(Cl)cccc1Cl
inactive: Potency [1] | Potency [2] | outcome [3] | Potency [4] | Potency [5] | Potency [6] | Potency [7] | Potency [8] | Potency [9] | Potency [10] | Potency [11] | max response [12] -14.9% | Potency [13] | Potency [14] | Potency [15] | Potency [16] | Potency [17] | Potency [18]

O=C1c2cccc(O)c2C(=O)c2c(O)cc(CO)cc21
inactive: Potency [1] | Potency [2] | outcome [3] | Potency [4] | activity change, positive = activation [19] -22.2% | Potency [5] | Potency [7] | Potency [9] | Potency [11] | max response [12] 29.8% | Potency [13] | Potency [14] | Potency [15] | Potency [16] | Potency [17] | Potency [18]

CC(C)CCCC(C)CCO (stereo unspecified)
inactive: Potency [1] | Potency [2] | outcome [3] | Potency [4] | Potency [5] | Potency [6] | Potency [7] | Potency [8] | Potency [9] | Potency [10] | Potency [11] | max response [12] 14.4% | Potency [13] | Potency [15] | Potency [17] | Potency [18]

O=C1CCCCCO1
inactive: Potency [1] | Potency [2] | outcome [3] | Potency [4] | Potency [5] | Potency [6] | Potency [7] | Potency [8] | Potency [10] | Potency [11] | max response [12] 10.5% | Potency [13] | Potency [14] | Potency [15] | Potency [16] | Potency [17] | Potency [18]

Cc1c(Cn2ccnc2)c2ccccc2n1CCC(=O)O
inactive: Potency [1] | Potency [2] | outcome [3] | Potency [4] | Potency [5] | Potency [6] | Potency [7] | Potency [8] | Potency [9] | Potency [10] | Potency [11] | max response [12] 4.63% | Potency [13] | Potency [14] | Potency [15]

C=C(C)C(=O)OC(C)C
inactive: Potency [1] | Potency [2] | outcome [3] | Potency [4] | Potency [5] | Potency [6] | Potency [7] | Potency [8] | Potency [10] | Potency [11] | max response [12] 6% | Potency [13] | Potency [14] | Potency [15] | Potency [17] | Potency [18]

OCCC1CCCCN1 (stereo unspecified)
inactive: Potency [1] | Potency [2] | outcome [3] | Potency [4] | Potency [5] | Potency [6] | Potency [7] | Potency [8] | Potency [9] | Potency [10] | Potency [11] | max response [12] -19.6% | Potency [13] | Potency [14] | Potency [15] | Potency [16] | Potency [17] | Potency [18]

Nc1cnn([C@@H]2O[C@H](CO)[C@@H](O)[C@H]2O)c(=O)n1
inactive: Potency [1] | Potency [2] | outcome [3] | Potency [4] | Potency [5] | Potency [6] | Potency [7] | Potency [8] | Potency [9] | Potency [10] | Potency [11] | max response [12] -6.05% | Potency [13] | Potency [14] | Potency [15] | Potency [17] | Potency [18]

CCN1CCC[C@H]1CNC(=O)c1c(OC)ccc(Br)c1OC
inactive: Potency [1] | Potency [2] | outcome [3] | Potency [4] | Potency [5] | Potency [6] | Potency [7] | Potency [8] | Potency [9] | Potency [10] | Potency [11] | Potency [13] | Potency [14] | Potency [15] | Potency [16] | Potency [17] | Potency [18]

CCCCCCCCCCCCC(=O)O
inactive: Potency [1] | Potency [2] | outcome [3] | Potency [4] | Potency [5] | Potency [6] | Potency [7] | Potency [8] | Potency [9] | Potency [10] | Potency [11] | max response [12] 0.0822% | Potency [13] | Potency [14] | Potency [15] | Potency [16] | Potency [17] | Potency [18]

CN(C)CCCOc1nn(Cc2ccccc2)c2ccccc12
inactive: Potency [1] | Potency [2] | outcome [3] | Potency [4] | activity change, positive = activation [19] -2.65% [at 42.5 µM] | Potency [5] | Potency [7] | Potency [9] | Potency [10] | Potency [11] | Potency [13] | Potency [15]

COCCO
inactive: Potency [1] | Potency [2] | outcome [3] | Potency [4] | Potency [5] | Potency [6] | Potency [7] | Potency [8] | Potency [9] | Potency [10] | Potency [11] | max response [12] 11.8% | Potency [14] | Potency [15] | Potency [18]

C1=Cc2ccccc2C1
inactive: Potency [1] | Potency [2] | outcome [3] | Potency [4] | activity change, positive = activation [19] 2.75% | Potency [5] | Potency [7] | Potency [8] | Potency [9] | Potency [10] | Potency [11] | max response [12] 6.96% | Potency [14] | Potency [15] | Potency [16] | Potency [17]

SC1CCCC1
inactive: Potency [1] | Potency [2] | outcome [3] | Potency [4] | Potency [5] | Potency [6] | Potency [7] | Potency [8] | Potency [9] | Potency [10] | Potency [11] | Potency [13] | Potency [14] | Potency [15] | Potency [16] | Potency [17] | Potency [18]

CCCCCCCCCCCCCCCCCBr
inactive: activity change, negative = cytotoxicity [1] 2.27% [at 15.8 µM] | activation (H2AX phosphorylation) [2] -1.13% [at 31.6 µM] | activation [3] -0.885% [at 15.8 µM] | activity change, negative = cytotoxicity [4] 1.9% [at 31.6 µM] | activity change, negative = cytotoxicity [5] 0.544% [at 15.8 µM] | activity change, negative = cytotoxic [6] 6.52% [at 15.8 µM] | cytotoxicity [7] -0.244% [at 15.8 µM] | activity change, negative = cytotoxic [8] 11.3% [at 15.8 µM] | cytotoxicity increase [9] -9.92% [at 15.8 µM] | activity change, negative = cytotoxicity [10] -1.86% [at 15.8 µM] | viability change, negative = cytotoxic [11] -6.16% [at 15.8 µM] | activity change [13] -8.25% [at 15.8 µM, active compounds read high] | cytotoxicity increase [14] -9.75% [at 15.8 µM] | activity change, negative = cytotoxic [15] 4.28% [at 15.8 µM] | activity change, negative = cytotoxicity [18] -0.712% [at 15.8 µM]
